uPA generation – cell surface uPA generation inhibition. Potency, µM (top dose mostly 38.3 µM), hits mostly inhibitors. 0.31% of 330,000 active. cell surface uPA generation assay, qHTS; active = well fitted inhibition curve with a large enough effect; inconclusive = small, poorly fitted or top-dose-only effect; inactive = no such curve, though single readings can be large or run the other way; tested in mouse RAW 264.7 cells; also: nearly all actives have a fitted effect of over 55% in size
Sfp PPTase inh – Sfp phosphopantetheinyl transferase inhibition; Q9F4F7; Biochemical Sfp PPTase activity, qHTS; Potency, µM, hits mostly inhibitors; 3.5% of 310,000 active;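 also: the enzyme is Sfp with the accession as filed and its product quenches rhodamine fluorescence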
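Compounds were incubated with enzyme (final 15 nM) for 15 min at room temperature before substrate addition started the reaction. Fluorescence at 525 nm excitation, 598 nm emission was recorded immediately and after 30 minutes.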
ClpP mod – qHTS Assay for Activators of ClpP; purified B. subtilis ClpP, FRET peptide cleavage, 20 min; Potency, µM (series often up to 57.5 µM); 1.9% of 340,000 active; active = well fitted falling curve with a large enough effect; inconclusive = small, poorly fitted or top-dose-only effect; inactive = no such curve, though single readings can be large or run the other way; also: the source files actives as falling curves though it sought activators and does not explain the sign; nearly all actives have a fitted effect of over 65% in size
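Buffer: 100 mM Tris/HCl pH8, 100 mM KCl, 0.05% low protease BSA, 2.5% glycerol, 0.01% Tween-20. ClpP 10 microg/mL final; 20 min RT; delta FRET normalized to ADEP and DMSO controls.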
TCR act – T cell receptor activation; primary human leukocytes, anti-CD3, IL-2 HTRF, 48 h; Potency, µM (top dose mostly 9.22 µM), most hits filed as activators; 330,000 tested, under 10 active; AID 504894
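IL-2 release read by HTRF sandwich (Eu cryptate donor, d2 acceptor, 665 nm emission) after 48 hr exposure of primary human leukocytes to compound together with anti-CD3 beads in the absence of co-stimulatory signals.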
Of the large screens only hits and unclear results are named; the others gave an inactive call; ! = not active in a repeat. An excerpt weighted towards active compounds, which were near 4.2% of everything screened. Unless noted, calls follow the shape of the dose curve; as a rule, active = well fitted curve in the direction sought with a large enough effect; inconclusive = small, poorly fitted or top-dose-only effect, or another doubt; inactive = no such curve, though single readings can be large; an effect the other way counts as inactive or inconclusive.

Cc1ccc(-n2c(=O)c3cccnc3n2CC(=O)Nc2cccc(C)c2C)cc1	none (no result: uPA generation, Sfp PPTase inh, TCR act)
O=C(NCc1ccccc1)C12CN(Cc3ccccc3)CC1C(c1cccc([N+](=O)[O-])c1)=NO2 (stereo not drawn)	none
Cc1cccc(CCNC(=O)c2ccc3c(c2)N(Cc2ccccc2F)C(=O)c2ccccc2S3)c1	none (no result: uPA generation, Sfp PPTase inh, TCR act)
CC(=O)C1=C(C)NC(SCc2cccc3ccccc23)=C(C#N)C1c1ccco1 (stereo not drawn)	Sfp PPTase inh 50µM
CCOc1ccc(S(=O)(=O)NCCc2cn3ccccc3n2)cc1	ClpP mod 22µM
CCN(CC)CCNC(=O)c1cn(CCOC)c(=O)c2c1c1ccccc1n2C	none
Cc1cc(=O)oc2cc(O[C@@H]3O[C@H](C(=O)O)[C@@H](O)[C@H](O)[C@H]3O)ccc12	none (no result: uPA generation, ClpP mod, TCR act)
c1coc(-c2nc(-c3ccco3)c(-c3ccco3)nc2-c2ccco2)c1	Sfp PPTase inh 35µM, ClpP mod inconclusive
CCCCC/C=C\C/C=C\C/C=C\C/C=C\CCCCCC(=O)NCCc1ccc(O)c(O)c1	none (no result: uPA generation, ClpP mod, TCR act)
c1ccc(-c2cn3nc4c(nc3n2)CCCC4)cc1	Sfp PPTase inh 79µM
O=c1[nH]c2cc3c(cc2cc1CN(Cc1ccc2c(c1)OCO2)Cc1nnnn1CC1CCCO1)OCO3 (stereo not drawn)	ClpP mod 15.8µM (no result: uPA generation)
COCCNc1cc(N2CCN(C3CCCCC3)CC2)c2noc3c2c1C(=O)c1ccccc1-3	none (no result: uPA generation, Sfp PPTase inh, TCR act)
CCCCOC(=O)C(C)Nc1n[nH]c(=O)[nH]c1=O (stereo not drawn)	none
Cc1ccc2cc(C(c3nnnn3Cc3ccccc3)N3CCc4ccccc43)c(=O)[nH]c2c1 (stereo not drawn)	none (no result: uPA generation, TCR act)
O=C(O)CCc1ccc(-c2ccc(Cl)cc2)o1	Sfp PPTase inh 20µM, ClpP mod inconclusive
CCC(N)(C(=O)O)c1ccc(C(=O)O)cc1 (stereo not drawn)	Sfp PPTase inh 79.4µM (no result: uPA generation, ClpP mod, TCR act)
Cc1cccc(-n2cnc3c(c2=O)c2nc4ccccc4nc2n3Cc2ccco2)c1	Sfp PPTase inh 3.5µM, ClpP mod inconclusive
Cc1ccc(C(=O)CSC2=C(C#N)C(c3ccco3)CC(=O)N2)c(C)c1 (stereo not drawn)	Sfp PPTase inh 50µM (no result: uPA generation)
NC(=O)CSc1nnc(-c2ccccn2)n1Cc1ccco1	none
CCCN(C(=O)C(C)Oc1cccc(Cl)c1)c1c(N)n(Cc2ccccc2)c(=O)[nH]c1=O (stereo not drawn)	none (no result: TCR act)
Cc1nc(NC(=O)c2ccc(Cl)cc2)nc2cc3c(cc12)OCO3	ClpP mod inconclusive
CCCOc1ncnc2c1[nH]c1ccccc12	ClpP mod 14µM (no result: uPA generation)
CS(=O)(=O)N1CCN(c2ccc(NC(=O)C(c3ccccc3)c3ccccc3)cc2)CC1	none
COc1cc2c(cc1NC(=O)c1cc(-c3ccncc3)nc3ccccc13)oc1ccccc12	Sfp PPTase inh inconclusive
CN(C)c1cc(Cl)c2nonc2c1N	Sfp PPTase inh 89.1µM (no result: ClpP mod)
Clc1ccccc1CSc1nnc(-c2ccccn2)n1Cc1ccco1	Sfp PPTase inh 56µM
COc1cccc(NC(=S)Nc2ccc(F)cc2)c1	none (no result: ClpP mod)
NC(N)=NS(=O)(=O)c1ccc(NC(=S)NC(=O)/C=C/c2ccccc2)cc1	none
O=C(Cn1cc(C(=O)C(F)(F)F)c2ccccc21)N1CCCCCC1	none (no result: uPA generation, Sfp PPTase inh, TCR act)
Cc1ccccc1C(=O)Nc1ccccc1-c1nnn(CC(=O)Nc2ccc3c(c2)OCCO3)n1	Sfp PPTase inh 56µM (no result: uPA generation)
COc1ccc(N(C)S(=O)(=O)c2cccc(C(=O)Nc3nc4ccccc4[nH]3)c2)cc1	ClpP mod 28µM
COC(=O)c1ccc(Cl)cc1NC(=O)N1CC=C(c2c[nH]c3ccccc23)CC1	ClpP mod 28µM (no result: uPA generation, Sfp PPTase inh, TCR act)
CC(=O)N1CN(CCCn2ccnc2)Cc2c1sc1c2CCCC1	none
COc1ccccc1-n1nnnc1SCC(=O)Nc1ccc(C)c(N)c1	Sfp PPTase inh 79µM (no result: ClpP mod)
CCOC(=O)Cn1c(=O)n(CC2CCCO2)c2nc(-c3ccccc3F)nc(C(N)=O)c21 (stereo not drawn)	none (no result: uPA generation, Sfp PPTase inh, TCR act)
CCOC(=O)c1nnn(CC(=O)N2N=C(c3cccc4ccccc34)CC2c2ccccc2)c1C(=O)OCC (stereo not drawn)	ClpP mod 11.2µM
CCc1ccc2oc(C(=O)NCc3ccncc3)c(C)c2c1	ClpP mod 28µM
Cc1cc2cc(C(c3nnnn3Cc3ccco3)N3CCc4ccccc4C3)c(=O)[nH]c2cc1C (stereo not drawn)	Sfp PPTase inh 11µM
CC1=C(c2ccc(C)cc2)S(=O)(=O)N=C1N1CCN(c2ccccc2)CC1	none (no result: uPA generation, Sfp PPTase inh, TCR act)
S=c1nc(COc2ccccc2)[nH]c2ccccc12	Sfp PPTase inh 32µM
CCOC(=O)c1nnc(-c2ccccc2)nc1NCc1ccc(Cl)cc1	Sfp PPTase inh 50.1µM
CCOC(=O)Cc1cc(-c2ccc(F)cc2)nc2ccc3ccccc3c12	ClpP mod 22.4µM
Cc1cc(C)c(NC(=O)CCN2CCCCC2)c(C)c1	none (no result: uPA generation, Sfp PPTase inh, TCR act)
Cc1c(NC(=S)NNC(=O)CCC(=O)O)c(=O)n(-c2ccccc2)n1C	Sfp PPTase inh 44.7µM
